TTR transcr act: activators of transthyretin transcription | SH-SY5Y TTR promoter Gaussia luciferase, luminescence; 100% = recombinant luciferase protein wells | activation, % at 16.7 µM | actives 1.3% (n = 92,000) | AID 1117267;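 active = activation above the mean of all tested compounds plus 3 SD, cut at about 9.5% in these data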;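 note: cells exposed to compounds for one day before reading; 0% = median of all test compound wells on the plate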
TTR inh HuH7: HuH7 TTR transcription inhibition, counter-screen; actives 4% (n = 1,100); inhibition, % at 16.7 µM; shares compounds with TTR transcr act; HuH7 TTR promoter-Gaussia luciferase reporter, luminescence;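 active = average inhibition above the solvent-only control wells' mean plus 3 SD, cut at about 15% in these data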;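 note: 0% = cells with DMSO only and 100% = cells with inhibitor control FD; inhibitors lower well luminescence so higher value means more inhibition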
TTR up confirm: human TTR transcription activation, confirmation | SHSY5Y TTR promoter Gaussia luciferase, luminescence; 100% = purified Lucia enzyme wells, no cells | 1,100 tested, under 10 active | activation, % at 16.7 µM | AID 1117280 | shares compounds with TTR transcr act;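 active = mean activation above a set limit taken from the earlier primary screen, cut at about 11% in these data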;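 note: 0% = DMSO-treated cells and 100% = recombinant Lucia luciferase without cells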
The depositor's hits bear a star. Shown is part of a subset that was picked to be rich in hits.

SMILES	TTR transcr act	others
Cc1nn(C)c(=O)n1N(C)c1ncc(C(F)(F)F)cc1Cl	2.3
Cc1ccccc1C(=O)n1ccc2ccc(-c3ccc4ccn(Cc5ccc(C#N)cc5)c4c3)cc21	1.0
O=S(=O)(Oc1ccccc1-c1ccccc1)c1ccccc1	-0.5
COC(=O)c1cc(COC(=O)c2nc3nc(C)cc(C)n3n2)oc1C	10.3*	TTR inh HuH7=-11.4;TTR up confirm=-0.7
C#CCNC(=O)C[C@@H]1C(=O)N2CCCC3=C2[C@@]1(C(=O)OC)CCCC3	-0.4
CN(C(=O)c1ccc(NC(=O)Cc2ccc(NC(=O)C3CCCN(C(=O)C4CC4)C3)cc2)cc1)C1CCCC1 (stereo not given)	0.6
Cc1ccc(C(=O)O)cc1-c1ccc(/C=C2/NC(=O)N(c3ccccc3)C2=O)o1	-1.2
COc1ccc(S(=O)(=O)NC(C)C(=O)Nc2ccc3c(c2)OCCO3)cc1OC (stereo not given)	2.5
Nc1cccc(S(=O)(=O)N2CCCN(S(=O)(=O)c3ccc4c(c3)OCCO4)CC2)c1	-1.2
CN(C)c1cccc(-c2ccnc(N3CCC(C(N)=O)CC3)n2)c1	-1.6
O=C1CCC[C@H]2C[C@H](NCc3cccc(Cl)c3)CC[C@]23CCCN13	0.5
COc1ccc(NC(=O)CSCc2ccc(C#N)cc2)c(OC)c1	1.9
COC(=O)c1cnc(NNC(=O)c2ccc([N+](=O)[O-])cc2)nc1C(F)(F)F	4.1
O=C(Cc1cccs1)NC1CCCCN(Cc2ccc(Cl)cc2)C1=O (stereo not given)	4.9
O=S(=O)(N/N=C/c1cccc(OC2CSC2)c1)c1ccccc1	2.5
Cc1ccccc1NC1=NC(=S)N(CC(N)=O)C12CCOC(C)(C)C2 (stereo not given)	1.0
CCOc1ccc(CNC(=O)C2Cc3cc(S(=O)(=O)N4CCCC4)ccc3N2C(C)=O)cc1 (stereo not given)	-0.2
O=C(O)c1c2c(nc3ccc(S(=O)(=O)N4CCC(C(=O)NC5CCCCCC5)CC4)cc13)CCCC2	-2.5
CC(C)NCCOCCOc1ccccc1F	11.1*	TTR inh HuH7=-8.9;TTR up confirm=0.8
COC(=O)c1ccc(NC(=O)CSc2nnc(C)n2-c2ccccc2)cc1	-0.4
C[C@H]1[C@@H](OC(=O)NC2CCC2)CC[C@@]23CCCN2C(=O)CCC[C@@H]13	0.5
COc1ccc(C(=O)Nc2cc(Cl)c(Br)cc2C(=O)O)cc1	-1.8
COc1ccc(/C=C2\N=C3CCCCCN3C2=O)cc1	2.6
COC(=O)[C@]12C[C@H](CC(=O)N3CCCCC3)C(=O)N(Cc3ccc(Cl)cc3Cl)C1=C[C@H](C(C)C)O[C@@H]2C1CC1	0.0
COc1ccc2[nH]c(C(=O)N(Cc3ccccn3)Cc3ccccn3)cc2c1	0.7
SMILES	TTR transcr act	others
CCOC(=O)Cn1c(=O)oc2cc(S(=O)(=O)N3CCc4ccccc43)ccc21	14.5*	TTR inh HuH7=-3.6;TTR up confirm=-0.4
CCCN1CCN(C(=O)c2oc3ccccc3c2NC(=O)COc2ccc(OC)cc2)CC1	-1.9
NC(=O)c1nsc(C(=O)N(Cc2cccnc2)C(C(=O)NC2CCCC2)c2ccc(F)cc2)c1N (stereo not given)	0.0
O=C(Nc1nnc(-c2ccccc2)o1)c1nc2ccccc2s1	15.2*	TTR inh HuH7=-12.0;TTR up confirm=2.1
CC(=O)c1ccccc1C(=O)N1CCCC(CCC(=O)N2CCN(c3ccccn3)CC2)C1 (stereo not given)	-1.2
Cn1c2ccccc2c2ncn(Cc3ccco3)c(=O)c21	-1.5
O=C(N1CCC(C(O)(c2ccccc2)c2ccccc2)CC1)n1ncc(C(O)(c2ccccc2)c2ccccc2)n1	-3.2
O=S(=O)(c1ccc(SCc2c(F)cccc2Cl)nc1)N1CCCC1	-0.8
C[C@@]12C(=O)N(CCO)CC(=O)N1[C@H](/C=C/c1ccccc1)[C@@H]1C(=O)N(c3ccccc3)C(=O)[C@@H]12	23.1*	TTR inh HuH7=-3.1;TTR up confirm=0.2
O=C(CSc1ncnc2nc[nH]c12)c1ccc2ccccc2c1	-4.0
COC(=O)c1cc(S(=O)(=O)NCC(C)c2ccccc2)c[nH]1 (stereo not given)	4.4
Cc1cccc(OCc2nnc(SC(C)C(=O)O)n2-c2ccccc2)c1 (stereo not given)	1.9
CCC(c1nc2ccccc2[nH]1)N(C(=O)Cc1cc(OC)cc(OC)c1)c1ccc(N2CCOCC2)cc1 (stereo not given)	2.0
CCOc1ccccc1NC(=O)C1CCCN1S(=O)(=O)c1ccc2c(c1)C(C)(C)C(=O)N2C (stereo not given)	11.8*	TTR inh HuH7=-15.3;TTR up confirm=0.4
COC(=O)[C@]12C[C@H](CC(=O)N3CCN(C(=O)c4ccco4)CC3)C(=O)N(Cc3ccc(Cl)cc3Cl)C1=C[C@H](COCc1ccccc1)O[C@@H]2C	-3.1
Cc1ccc2ccc(C(Nc3ccccc3)c3ccc(Cl)cc3)c(O)c2n1 (stereo not given)	-2.5
CC(=O)c1sc(-c2ccccc2)cc1NS(=O)(=O)c1ccccc1	0.9
Clc1cccc(-c2ccc(CNCCCN3CCOCC3)o2)c1	-1.6
COc1ccccc1N1CCN(C(=O)CSc2nnc(NC(=O)C(C)C)s2)CC1	13.0*	TTR inh HuH7=-28.2;TTR up confirm=-0.3
CN(C)CC(=O)N1c2ccccc2Sc2ccc(Cl)cc21	1.7
Nc1nc(NCCCN2CCOCC2)nc(Nc2ccc(Cl)cc2)c1[N+](=O)[O-]	12.5*	TTR inh HuH7=-8.0;TTR up confirm=0.2
COc1ccc(C(=O)COc2nc(C)cc(C)c2C#N)cc1	7.2
CCOCCCNC(=O)CN1C(=O)COc2ccc(S(=O)(=O)N3CCCC3)cc21	11.4*	TTR inh HuH7=-11.8;TTR up confirm=-0.1
Cn1nnnc1-c1cc(Br)ccc1NC(=O)c1ccccc1	10.4*	TTR inh HuH7=-0.1;TTR up confirm=-0.7
CN(C)CCCNC(=O)c1ccc(-c2ccccc2)cc1	22.0*	TTR inh HuH7=-10.0;TTR up confirm=0.1
SMILES	TTR transcr act	others
COc1ccc(-c2cc(=O)oc3cc(OCC(C)=O)ccc23)cc1	0.2
CCC[C@H]1[C@@H](OC(=O)N2CCCC2)CC[C@@]23CCCN2C(=O)CCC[C@@H]13	-1.1
COc1cccc2cc(C(C)N(CCCN3CCOCC3)C(=S)Nc3ccccc3C)oc12 (stereo not given)	14.0*	TTR inh HuH7=-6.1;TTR up confirm=-0.8
Cc1cccc(CSc2nnc(NC(=O)c3ccco3)s2)c1	1.9
CCC[C@H]1[C@@H](NC(=O)C2CCC2)CC[C@@]23CCCN2C(=O)CCC[C@@H]13	-1.8
CCOC(=O)c1c(C)nc(-c2ccccc2)nc1NC(=O)CC	-3.3
CN(Cc1ccccc1C(F)(F)F)C(=O)C1CCC(=O)N(CC2CCCCC2)C1 (stereo not given)	1.2
COc1ccc(/C=N/NC(=O)COc2cccc3cccnc23)cc1OC	-0.9
CC(=O)OC12CCCN(C1)/C(=C/c1cccc(Cl)c1)C2 (stereo not given)	1.6
Cc1cccc(N2CCN(C(=O)Cn3cccc3C(=O)c3ccccc3)CC2)c1C	1.4
CC(C)c1ccc2[nH]c(O)c(N=NC(=S)NCCc3ccccc3)c2c1	11.8*	TTR inh HuH7=-7.6;TTR up confirm=-0.2
Cc1cc(C(=O)NC2CCCN(Cc3ccc(Cl)cc3)C2)c(C)o1 (stereo not given)	0.8
O=C(O)Cc1csc2ccccc12	11.8*	TTR inh HuH7=-10.5;TTR up confirm=0.6
CCCC[C@H]1C2CC(OC(=O)Nc3cccc(C#N)c3)C(C2)[C@H]2CCCCN21 (stereo not given in full)	-2.2
O=C(N[C@H]1CC[C@H](CCNS(=O)(=O)c2ccc(Cl)cc2)O[C@@H]1CO)c1cccc(F)c1	-1.2
